Laboratory results: PubChem BioAssay (NCI)
This is part of a sample that, as a whole, favours compounds with a hit. Of some 83,000 tested, about 20% had one in any assay.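 Activity criterion: percent growth below 10, measured after cells in 96-well plates were exposed to a single compound concentration for 48 hours.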 The source made the active and inactive calls.

Legend:
Assay in all cases: NCI-60 one-dose screen, 48 h (100 = growth as untreated, 0 = no growth, -100 = all killed)
Conditions in all cases: 10 µM unless noted
[1] = tested on: NCI-H23 lung
[2] = tested on: NCI-H226 lung
[3] = tested on: NCI-H322M lung
[4] = tested on: HOP-62 NSCLC
[5] = tested on: NCI-H460 lung
[6] = tested on: HOP-92 NSCLC
[7] = tested on: NCI-H522 lung
[8] = tested on: A549/ATCC NSCLC
[9] = tested on: 786-0 renal
[10] = tested on: DU-145 prostate
[11] = tested on: MALME-3M melanoma
[12] = tested on: MDA-MB-231 breast
[13] = tested on: RXF 393 renal
[14] = tested on: SF-268 CNS
[15] = tested on: SF-295 CNS
[16] = tested on: SF-539 CNS
[17] = tested on: UACC-257 melanoma
[18] = tested on: M14 melanoma
[19] = tested on: K-562 leukemia
[20] = tested on: COLO 205 colon

Measured: growth

N#Cc1cnn2c(-c3ccc(Cl)cc3)nc(NC3CC3)nc12
inactive: [1] 90.9% | [2] 97.4% | [3] 87.5% | [4] 98.3% | [5] 100% | [6] 97.5% | [7] 90.6% | [8] 84.4% | [9] 89.8% | [10] 88.8% | [11] 125% | [12] 101% | [13] 93.7% | [14] 84.4% | [15] 89.8% | [16] 89.2% | [17] 111% | [18] 108%

CCOc1cc(N)ccc1C(=O)NCCCN(CC)CC
inactive: [1] 87.9% | [2] 93.6% | [3] 100% | [4] 98.3% | [5] 110% | [6] 90.6% | [7] 98.2% | [8] 104% | [9] 100% | [19] 80.3% | [11] 96.3% | [12] 93.2% | [13] 90.7% | [14] 103% | [15] 103% | [16] 100% | [17] 102% | [18] 96.1%

Cc1nc2ccccc2c(/C=C/c2ccc(Cl)cc2)c1C(=O)/C=C/c1ccc(Cl)cc1
active: [1] -19.7% | [2] -40.6% | [3] 5.27% | [4] -7.32% | [5] -76.3% | [6] -59.9% | [7] -14.6% | [20] -24.5% | [10] -70.5% | [19] 2% | [11] -54.1% | [12] -34.1% | [13] -72.4% | [15] -65.6% | [16] -88.4% | [17] -17.2%
inactive: [8] 56.9% | [14] 25.8%

O=C(c1ccccc1)c1ccc(Cl)c([N+](=O)[O-])c1
active: [19] 7.38%
inactive: [1] 100% | [2] 104% | [3] 90.6% | [4] 124% | [5] 101% | [6] 99.1% | [7] 77% | [8] 103% | [9] 103% | [10] 75.4% | [12] 114% | [13] 104% | [14] 88.6% | [15] 99% | [16] 97.9% | [17] 87.6% | [18] 94.6%

COc1ccc(-n2nnc(C(=O)NCCc3c[nH]c4ccc(F)cc34)c2C)cc1
inactive: [1] 98.5% | [2] 97.9% | [3] 101% | [4] 86.5% | [5] 100% | [6] 87.6% | [7] 76.1% | [9] 99.6% | [20] 111% | [10] 107% | [11] 106% | [12] 97.8% | [13] 105% | [14] 97.3% | [15] 102% | [16] 103% | [17] 87.7%

O=C(NCOC(O)C(Cl)(Cl)Cl)NCOC(O)C(Cl)(Cl)Cl (stereo not drawn)
inactive: [1] 102% | [2] 95.7% | [3] 91.7% | [4] 91.6% | [5] 112% | [6] 119% | [7] 82.8% | [8] 97.5% | [9] 99.2% | [19] 22.2% | [11] 99.5% | [12] 106% | [13] 125% | [14] 105% | [15] 93.8% | [16] 90.4% | [17] 94.9% | [18] 100%

Fc1ccc(Nc2nc(Nc3ccc(-c4nc5ccccc5[nH]4)cc3)c3cn[nH]c3n2)cc1
inactive: [1] 71% | [2] 86.9% | [3] 84.8% | [4] 85.6% | [5] 47.5% | [6] 79% | [7] 65.9% | [8] 73.1% | [20] 27.8% | [10] 54.3% | [11] 107% | [12] 22.2% | [13] 76.2% | [14] 75.1% | [15] 92.6% | [16] 85.5% | [17] 101%
active: [19] -28.7%

Cc1ccc(O)c(C(=O)c2ccccc2Cl)c1
inactive: [1] 94.3% | [2] 100% | [3] 109% | [4] 98.3% | [5] 109% | [6] 112% | [7] 102% | [9] 99.1% | [20] 138% | [10] 126% | [19] 91.4% | [11] 106% | [12] 109% | [13] 104% | [14] 104% | [15] 94.6% | [16] 96% | [17] 108%

CCCCn1c(=O)[nH]c(N)c(C(c2ccc(F)cc2)c2c(N)[nH]c(=O)n(CCCC)c2=O)c1=O
inactive: [1] 77.5% | [2] 77.7% | [3] 74.8% | [4] 77.4% | [5] 51.6% | [6] 82.4% | [7] 51.6% | [8] 69% | [20] 59.9% | [10] 79.1% | [19] 52.9% | [11] 87.7% | [12] 62.9% | [13] 65.5% | [14] 54.1% | [15] 56.8% | [16] 75.3% | [17] 65.9%

CCCCCCNC(=O)c1cc(NCc2cc(O)ccc2O)ccc1O
inactive: [1] 87.5% | [2] 92.3% | [3] 89.2% | [4] 70.9% | [5] 94.5% | [6] 24% | [9] 45.9% | [20] 96.9% | [10] 92.6% | [11] 67.4% | [12] 45.2% | [13] 37.4% | [14] 53.8% | [15] 95.8% | [16] 11.8% | [17] 56.1%
active: [7] -62.3%

O=c1[nH]c(=O)n(C2CC(O)C(CO)O2)cc1CO (stereo not drawn)
active: [9] -18.5%
inactive: [1] 41.6% | [2] 98.2% | [3] 102% | [4] 32.8% | [5] 65.9% | [6] 105% | [7] 101% | [20] 120% | [10] 111% | [19] 82.3% | [11] 90.1% | [12] 102% | [13] 99.5% | [14] 99.8% | [15] 110% | [16] 95.7% | [17] 103%

COc1ccc(-c2nnc(SCC(=O)NC3=NN=C(c4ccccc4)CS3)o2)cc1
inactive: [1] 103% | [2] 93.8% | [3] 102% | [4] 86.2% | [5] 101% | [6] 98.5% | [7] 93.3% | [8] 74.7% | [9] 101% | [10] 102% | [11] 105% | [12] 91.5% | [13] 117% | [14] 94.2% | [15] 98% | [16] 101% | [17] 67.1% | [18] 95.5%

COc1ccc(-n2sc(=O)n(Cc3ccc(COC(=O)C(C)c4ccc(CC(C)C)cc4)cc3)c2=O)cc1 (stereo not drawn)
active: [7] -32.9% | [20] -10.9% | [19] -11.6% | [11] -49.4%
inactive: [1] 78.1% | [2] 68.2% | [3] 94.9% | [4] 66.8% | [5] 76.4% | [6] 19.2% | [9] 57.3% | [10] 43.9% | [12] 62.4% | [14] 71.9% | [15] 97.2% | [16] 26.8% | [17] 54.9%

Nc1ccc(-c2cc3c(Nc4ccc(OCc5cccc(F)c5)c(Cl)c4)ncnc3s2)cc1
inactive: [1] 68.6% | [2] 53.5% | [3] 26.6% | [4] 62.3% | [5] 36.5% | [6] 45.8% | [7] 13.1% | [8] 21.2% | [9] 37.2% | [10] 36.9% | [11] 42.1% | [12] 13.4% | [13] 52.5% | [14] 52.1% | [15] 47.8% | [16] 57.4% | [17] 18.3% | [18] 51.9%

Cc1ccc(NSc2ccccc2[N+](=O)[O-])cc1
inactive: [1] 44.6% | [2] 65.5% | [3] 38.6% | [4] 24.8% | [5] 14.7% | [6] 37.7% | [7] 12.7% | [8] 20.5% | [9] 40.2% | [19] 16.9% | [11] 44.9% | [12] 53.7% | [14] 48.7% | [15] 11.4% | [17] 58.1%
active: [13] -6.02% | [16] -12.3% | [18] 7.95%

Cc1csc(NC(=O)c2sc3nc(-c4cccs4)ccc3c2N)n1
inactive: [1] 94.2% | [2] 96.9% | [3] 102% | [4] 90.4% | [5] 99.3% | [6] 84.7% | [7] 82.3% | [8] 94.7% | [20] 103% | [10] 96.4% | [19] 90.2% | [11] 99.6% | [12] 93.4% | [13] 107% | [14] 102% | [15] 99.7% | [16] 96.9% | [17] 109%

Cc1nc(C)c(-c2nn3c(-c4cccc(F)c4)nnc3s2)s1
inactive: [1] 97.3% | [2] 102% | [3] 106% | [4] 98.7% | [5] 102% | [6] 86.2% | [7] 77.6% | [8] 87% | [20] 101% | [10] 102% | [19] 70.4% | [11] 111% | [12] 107% | [13] 96.3% | [14] 97.6% | [15] 100% | [16] 104% | [17] 92.4%
